These results are taken from ChEMBL document CHEMBL3988442, “University of Dundee, Small-Polar-MMV Screening Library” (2021).

Molecules are shown by their SMILES. For some of these results: Potency and affinity values are given separately.

What all share (set-up): scale not given: direction of the effect not stated beside the values
Assay [1] concerns the target Protein translocase subunit SecA (Escherichia coli (strain K12)) (UniProt P10408). Briefly: Assay to Identify E. coli SecA ATPase Inhibitors. As to conditions: 30 µM. The format is functional.
The target in assay [2] is T1, Ubiquitin-activating enzyme e1, putative (Leishmania donovani (strain BPK282A1)) (UniProt E9BSI1).
T1 sequence (whole entry): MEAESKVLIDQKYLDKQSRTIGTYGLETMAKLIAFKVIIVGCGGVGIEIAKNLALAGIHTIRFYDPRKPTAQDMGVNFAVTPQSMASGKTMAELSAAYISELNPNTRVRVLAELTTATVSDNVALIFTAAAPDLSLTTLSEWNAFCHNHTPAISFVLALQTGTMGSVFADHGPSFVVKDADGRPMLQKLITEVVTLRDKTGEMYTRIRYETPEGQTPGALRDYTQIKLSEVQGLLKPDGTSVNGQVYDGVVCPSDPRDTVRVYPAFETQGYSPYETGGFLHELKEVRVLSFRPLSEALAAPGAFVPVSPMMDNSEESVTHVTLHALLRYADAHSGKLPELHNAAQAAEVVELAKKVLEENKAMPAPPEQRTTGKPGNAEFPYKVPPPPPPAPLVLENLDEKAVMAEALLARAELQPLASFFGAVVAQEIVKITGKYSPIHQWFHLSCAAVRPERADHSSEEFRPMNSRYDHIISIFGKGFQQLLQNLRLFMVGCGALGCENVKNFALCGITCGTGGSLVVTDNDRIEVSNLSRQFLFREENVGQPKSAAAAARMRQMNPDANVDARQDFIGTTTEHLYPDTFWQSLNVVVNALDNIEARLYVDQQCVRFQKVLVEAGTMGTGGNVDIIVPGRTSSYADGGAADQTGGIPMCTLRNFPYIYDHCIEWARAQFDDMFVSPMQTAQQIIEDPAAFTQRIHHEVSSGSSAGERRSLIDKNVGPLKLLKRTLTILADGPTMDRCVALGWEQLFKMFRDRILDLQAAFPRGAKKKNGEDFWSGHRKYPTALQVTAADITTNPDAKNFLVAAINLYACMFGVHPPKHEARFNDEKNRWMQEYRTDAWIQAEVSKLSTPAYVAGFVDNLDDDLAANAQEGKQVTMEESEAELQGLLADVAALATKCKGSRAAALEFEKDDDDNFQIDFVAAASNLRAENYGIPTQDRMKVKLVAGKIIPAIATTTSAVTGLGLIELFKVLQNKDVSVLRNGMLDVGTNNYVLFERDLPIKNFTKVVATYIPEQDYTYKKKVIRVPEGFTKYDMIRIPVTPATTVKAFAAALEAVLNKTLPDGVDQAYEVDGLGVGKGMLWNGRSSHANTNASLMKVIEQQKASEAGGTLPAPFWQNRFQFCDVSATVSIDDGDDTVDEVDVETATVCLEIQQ
The assay is described as follows: Leishmania donovani Ubiquitin Activating Enzyme (LdE1). The format is functional. As to conditions: 30 µM.

For assay [3], the target named is AMP-activated protein kinase, AMPK (Homo sapiens) (UniProt P54646+O43741+P54619+Q9UGJ0+Q9Y478+Q13131+Q9UGI9). Briefly: AMP-dependent Kinase enzyme assay. An in vitro enzyme assay that detects ADP turnover that is directly proportional to AMPK activity. This uses naive AMPK that is activated during the assay with MK-8722. Conditions: 30 µM. The format is functional.

Assay [4] has as its target Sialic acid-binding Ig-like lectin 9 (Homo sapiens) (UniProt Q9Y336). Briefly: Hs-Siglec9 ALPHAscreen SOP 20170721. As to conditions: 10 µM.
The subject of a further assay is Trypanosoma cruzi. Briefly: Trypanosoma cruzi phosphomannomutase and mannose-1-phosphate guanylyltransferase assay. The format is functional. Conditions: 10 µM.
For assay [5], the target named is T2, Arginase-2, mitochondrial (Homo sapiens) (UniProt P78540).
T2 sequence (whole entry): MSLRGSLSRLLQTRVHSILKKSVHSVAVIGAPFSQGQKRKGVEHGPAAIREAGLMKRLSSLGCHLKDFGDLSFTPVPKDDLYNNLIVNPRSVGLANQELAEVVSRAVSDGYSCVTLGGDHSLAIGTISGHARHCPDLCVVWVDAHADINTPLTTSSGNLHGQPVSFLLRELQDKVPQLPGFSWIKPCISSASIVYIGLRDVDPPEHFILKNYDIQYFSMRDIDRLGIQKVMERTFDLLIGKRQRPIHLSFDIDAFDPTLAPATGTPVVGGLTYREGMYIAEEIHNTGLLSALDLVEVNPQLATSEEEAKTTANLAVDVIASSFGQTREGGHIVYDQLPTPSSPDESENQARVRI
The assay is described as follows: in vitro enzyme assay to detect the production of urea directly proportional to the activity of Arginase II. Further: in the data most compounds retested in dose-response had high values. The format is functional. As to conditions: 33.3 µM.

Assay [6] has as its target T3, Proteasome subunit beta (Trypanosoma cruzi) (UniProt O96673).
T3 sequence (whole entry): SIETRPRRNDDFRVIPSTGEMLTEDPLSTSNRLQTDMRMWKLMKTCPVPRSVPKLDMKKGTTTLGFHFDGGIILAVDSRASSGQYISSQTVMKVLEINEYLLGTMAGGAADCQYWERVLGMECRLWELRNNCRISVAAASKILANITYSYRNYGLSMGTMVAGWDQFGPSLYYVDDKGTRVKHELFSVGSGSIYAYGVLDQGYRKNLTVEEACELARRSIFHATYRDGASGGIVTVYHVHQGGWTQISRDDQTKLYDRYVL
The assay is described as follows: Trypanosoma cruzi proteasome chymotrypsin-like activity (TcProtChymo) assay. Further: in the data most compounds retested in dose-response had high values. The format is functional. As to conditions: 9.37 µM.

The species named for the next assay is Homo sapiens. Briefly: To identify inhibition of the IFN signalling (Jak-Stat) pathway via expression of an eGFP reporter gene under the control of an IFN-stimulated response element (ISRE) containing MxA promoter. Conditions: 30 µM. The format is functional.
The target of assay [7] is T4, Tyrosyl-tRNA synthetase, putative (Trypanosoma cruzi (strain CL Brener)) (UniProt Q4DSP6).
T4 sequence (whole entry): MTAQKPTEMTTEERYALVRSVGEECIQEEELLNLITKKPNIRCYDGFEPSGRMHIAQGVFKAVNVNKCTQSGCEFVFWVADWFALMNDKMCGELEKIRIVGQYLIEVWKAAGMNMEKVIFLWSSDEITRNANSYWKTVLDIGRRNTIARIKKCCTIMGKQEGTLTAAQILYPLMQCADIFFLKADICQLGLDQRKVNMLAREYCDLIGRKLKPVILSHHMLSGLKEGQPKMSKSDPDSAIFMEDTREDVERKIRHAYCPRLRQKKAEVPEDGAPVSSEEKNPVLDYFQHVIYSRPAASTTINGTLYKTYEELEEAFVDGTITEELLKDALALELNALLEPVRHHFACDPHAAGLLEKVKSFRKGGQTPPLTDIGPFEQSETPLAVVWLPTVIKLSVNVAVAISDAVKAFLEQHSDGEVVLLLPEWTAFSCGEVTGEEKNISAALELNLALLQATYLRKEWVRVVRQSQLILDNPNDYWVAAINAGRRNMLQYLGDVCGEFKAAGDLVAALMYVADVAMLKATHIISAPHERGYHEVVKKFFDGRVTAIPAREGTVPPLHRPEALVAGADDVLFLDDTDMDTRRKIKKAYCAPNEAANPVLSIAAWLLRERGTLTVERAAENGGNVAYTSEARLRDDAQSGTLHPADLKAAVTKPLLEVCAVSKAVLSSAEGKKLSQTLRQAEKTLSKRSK
Briefly: Trypanosoma cruzi tyrosyl tRNA synthetase (TcYRS) _High Tyrosine SOP. Further: in the data most compounds retested in dose-response had high values. The format is functional. Conditions: 30 µM.

Assay [8] concerns the target T4, Tyrosyl-tRNA synthetase, putative (Trypanosoma cruzi (strain CL Brener)). The assay is described as follows: Trypanosoma cruzi tyrosyl tRNA synthetase (TcYRS) SOP. The format is functional. Conditions: 30 µM.
The target of assay [9] is Chromo domain-containing protein 1 (Saccharomyces cerevisiae (strain ATCC 204508 / S288c) (Baker's yeast)) (UniProt P32657). Briefly: ScCHD-1 Enzyme Inhibition Assay. Further: in the data most compounds retested in dose-response had high values. The format is functional. Conditions: 30 µM.
Chromo domain-containing protein 1 (Saccharomyces cerevisiae (strain ATCC 204508 / S288c) (Baker's yeast)), sequence (P32657 whole entry, the tested form may be a part): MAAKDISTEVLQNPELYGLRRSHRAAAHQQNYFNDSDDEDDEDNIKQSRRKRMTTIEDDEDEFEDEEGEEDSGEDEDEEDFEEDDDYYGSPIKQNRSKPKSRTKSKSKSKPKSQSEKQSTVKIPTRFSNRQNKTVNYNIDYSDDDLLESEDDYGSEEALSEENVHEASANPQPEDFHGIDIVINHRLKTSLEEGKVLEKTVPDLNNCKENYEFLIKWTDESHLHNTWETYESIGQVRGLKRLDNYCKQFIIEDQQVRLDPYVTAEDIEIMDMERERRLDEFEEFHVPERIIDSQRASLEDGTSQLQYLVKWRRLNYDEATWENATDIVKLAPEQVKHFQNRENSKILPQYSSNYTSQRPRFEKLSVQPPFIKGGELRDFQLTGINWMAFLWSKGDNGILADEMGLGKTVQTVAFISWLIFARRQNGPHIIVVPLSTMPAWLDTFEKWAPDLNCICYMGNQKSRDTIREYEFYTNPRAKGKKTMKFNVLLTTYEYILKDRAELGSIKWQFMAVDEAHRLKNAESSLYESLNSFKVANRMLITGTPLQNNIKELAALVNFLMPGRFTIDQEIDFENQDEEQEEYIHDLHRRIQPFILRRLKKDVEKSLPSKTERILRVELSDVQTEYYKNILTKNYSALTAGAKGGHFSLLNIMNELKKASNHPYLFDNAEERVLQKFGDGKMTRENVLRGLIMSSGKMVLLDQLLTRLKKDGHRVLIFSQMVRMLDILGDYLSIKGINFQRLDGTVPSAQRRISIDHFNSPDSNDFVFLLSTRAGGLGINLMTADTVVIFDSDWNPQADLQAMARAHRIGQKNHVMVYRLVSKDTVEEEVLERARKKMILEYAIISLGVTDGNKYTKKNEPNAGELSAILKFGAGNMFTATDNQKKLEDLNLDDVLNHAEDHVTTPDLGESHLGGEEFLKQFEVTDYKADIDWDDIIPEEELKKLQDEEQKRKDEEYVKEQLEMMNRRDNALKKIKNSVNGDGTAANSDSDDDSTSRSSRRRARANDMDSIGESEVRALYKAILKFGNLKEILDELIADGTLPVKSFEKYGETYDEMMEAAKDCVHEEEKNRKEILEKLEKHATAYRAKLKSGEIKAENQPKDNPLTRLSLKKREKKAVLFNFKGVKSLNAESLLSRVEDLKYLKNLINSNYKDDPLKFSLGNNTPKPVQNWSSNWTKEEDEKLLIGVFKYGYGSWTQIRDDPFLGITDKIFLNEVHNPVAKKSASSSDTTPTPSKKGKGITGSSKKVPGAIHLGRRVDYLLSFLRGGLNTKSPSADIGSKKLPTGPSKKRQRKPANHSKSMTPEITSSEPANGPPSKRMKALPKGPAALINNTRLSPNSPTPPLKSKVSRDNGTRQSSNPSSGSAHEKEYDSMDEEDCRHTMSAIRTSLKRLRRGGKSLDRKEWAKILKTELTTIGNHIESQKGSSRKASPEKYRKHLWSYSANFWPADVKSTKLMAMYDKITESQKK

Sialic acid-binding Ig-like lectin 9 (Homo sapiens), sequence (Q9Y336 whole entry): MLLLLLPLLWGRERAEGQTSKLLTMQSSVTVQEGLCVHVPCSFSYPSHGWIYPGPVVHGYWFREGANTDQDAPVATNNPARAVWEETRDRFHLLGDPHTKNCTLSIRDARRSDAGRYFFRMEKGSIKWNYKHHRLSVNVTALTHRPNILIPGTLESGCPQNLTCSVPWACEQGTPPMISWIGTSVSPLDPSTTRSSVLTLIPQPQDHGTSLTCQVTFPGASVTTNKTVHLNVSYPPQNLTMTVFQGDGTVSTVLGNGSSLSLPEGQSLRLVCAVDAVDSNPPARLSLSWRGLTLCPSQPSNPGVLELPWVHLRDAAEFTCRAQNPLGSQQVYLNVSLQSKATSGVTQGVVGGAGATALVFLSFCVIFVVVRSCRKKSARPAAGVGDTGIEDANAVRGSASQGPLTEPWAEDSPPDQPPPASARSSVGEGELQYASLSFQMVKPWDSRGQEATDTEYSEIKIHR
Protein translocase subunit SecA (Escherichia coli (strain K12)), sequence (P10408 whole entry): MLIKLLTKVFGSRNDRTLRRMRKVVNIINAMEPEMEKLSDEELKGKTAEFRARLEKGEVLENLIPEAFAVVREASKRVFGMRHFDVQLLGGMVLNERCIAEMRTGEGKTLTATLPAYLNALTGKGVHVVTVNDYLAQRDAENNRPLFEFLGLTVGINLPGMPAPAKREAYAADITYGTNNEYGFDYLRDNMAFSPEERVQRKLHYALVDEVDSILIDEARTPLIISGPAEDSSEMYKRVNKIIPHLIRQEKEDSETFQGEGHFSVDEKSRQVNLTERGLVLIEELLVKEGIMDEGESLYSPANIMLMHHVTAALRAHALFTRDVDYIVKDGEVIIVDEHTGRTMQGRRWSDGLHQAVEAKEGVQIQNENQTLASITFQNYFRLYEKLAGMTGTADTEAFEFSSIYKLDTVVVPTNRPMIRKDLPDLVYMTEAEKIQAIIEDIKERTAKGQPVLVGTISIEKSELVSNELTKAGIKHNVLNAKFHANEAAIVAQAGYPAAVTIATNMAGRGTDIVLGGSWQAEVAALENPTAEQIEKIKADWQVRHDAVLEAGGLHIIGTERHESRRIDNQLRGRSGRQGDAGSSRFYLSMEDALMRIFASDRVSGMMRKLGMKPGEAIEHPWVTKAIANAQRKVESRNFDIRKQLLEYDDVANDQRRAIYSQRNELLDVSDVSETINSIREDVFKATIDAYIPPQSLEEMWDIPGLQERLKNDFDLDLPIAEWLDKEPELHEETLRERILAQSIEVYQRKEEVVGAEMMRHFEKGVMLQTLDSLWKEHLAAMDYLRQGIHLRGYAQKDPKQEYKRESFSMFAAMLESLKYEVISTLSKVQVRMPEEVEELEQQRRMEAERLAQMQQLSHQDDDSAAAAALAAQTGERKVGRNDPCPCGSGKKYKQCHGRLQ

Take `CN(C)CC1CN(CCOc2cccc(C#N)c2)CCO1` (stereo unspecified): the Percent Effect was -2.7% in assay [1]; -5.26% in assay [2]; -2.16% in assay [3]; -5.38% in assay [4]; -4.95% with Trypanosoma cruzi; 5.75% in assay [5]. Further, the Percent Effect is -8.71% in [6]; -3.58% in the assay filed under Homo sapiens; 1.48% in assay [7]; 3.7% in assay [8]; 4.04% in assay [9].

Turning to `O[C@H]1[C@H](n2cc(-c3cccnc3)nn2)c2ccccc2C12CCNCC2`, the Percent Effect was -1.28% in [1]; 4.17% in assay [2]; -0.513% in assay [3]; 14.2% in [4]; 2.82% in the assay with Trypanosoma cruzi; 12.4% in assay [5]. Also, the Percent Effect in assay [6] is 3.86%; in the assay listed under Homo sapiens, -3.37%; in [7] it was 3.16%; in assay [8], 10.3%; in assay [9], -3.88%.

As to `CC(Cn1cccn1)NC(=O)Nc1nnc(C2CC2)s1` (stereo unspecified), the Percent Effect in assay [1] was -8.16%; in [2], 13%; in assay [3], 2.37%; in [4] it was 7.36%; in the assay with Trypanosoma cruzi it was 1.12%; in assay [5], -0.356%. Moreover, the Percent Effect in assay [6] is -0.845%; in the assay listed under Homo sapiens it was 10.7%; in assay [7], 7.77%; in [8] it was 12.2%; in [9], -5.78%.

For the molecule `Cc1cc(-c2cnc(N3CCNC(=O)C3)nc2-c2ccc(C)o2)on1`, the Percent Effect in assay [1] is -8.2%; in [2], 21.3%; in [3], 3.79%; in [4] it was 11.1%; in the assay on Trypanosoma cruzi, 1.38%; in [5], -6.76%. The Percent Effect in assay [6] was 11.4%; in the assay listed under Homo sapiens, 29.2%; in assay [7], 5.32%; in assay [8], 11.5%; in [9], -16.5%.

Take `CSC(C)(C)CNC(=O)NCCC1CCN(C)CC1`: the Percent Effect in assay [1] is -2.34%; in [2], 2.67%; in assay [3] it was -5.7%; in [4], -5.29%; with Trypanosoma cruzi, 0.487%; in assay [5], -1.56%. Besides, the Percent Effect was 2.96% in assay [6]; 11.5% in the assay filed under Homo sapiens; 1.64% in [7]; 6.17% in assay [8]; 1.16% in [9].

Take `CC(=O)c1cc(CC(=O)NCc2ccc(CN(C)C)cc2)cs1`: the Percent Effect in [1] is -2.94%; in [2], 8.11%; in assay [3] it was -1.37%; in assay [4], 9.94%; in the assay on Trypanosoma cruzi it was 6.37%; in assay [5], 0.476%. Besides, the Percent Effect in [6] was -1.21%; in the assay filed under Homo sapiens it was 1.37%; in assay [7], 2.65%; in [8], 4.88%; in [9], -2.09%.

Turning to `CC(C)c1nccn1-c1cccc(C2CCN(C)CC2)n1`, the Percent Effect in assay [1] was -4.43%; in assay [2], 9.46%; in assay [3], 4.91%; in assay [4] it was -4.03%; in the assay on Trypanosoma cruzi it was 4.54%; in assay [5], -5.8%. Further, the Percent Effect in assay [6] was 14.2%; in the assay listed under Homo sapiens it was 0.127%; in assay [7] it was 1.07%; in assay [8] it was 6.49%; in assay [9] it was -24.6%.

Turning to `Cn1nc2c(cc1=O)CN(Cc1coc(-c3cccs3)n1)CC2`, the Percent Effect was 0.447% in assay [1]; 16.2% in assay [2]; -166% in [3]; 5.69% in assay [4]; 4.81% in the assay on Trypanosoma cruzi; 0.802% in [5]. Moreover, the Percent Effect in [6] is -1.26%; in the assay filed under Homo sapiens, -8.71%; in assay [7] it was -2.46%; in assay [8], 3.7%; in [9], -4.95%.

Turning to `CCc1nnc2n1CCN(C(=O)COCCc1ccccc1)C2`, the Percent Effect in assay [1] is -5.81%; in [2], 15.8%; in [3], -4.37%; in [4], 7.1%; in the assay on Trypanosoma cruzi it was -2.71%; in assay [5] it was 1.8%. Besides, the Percent Effect in assay [6] was 1.78%; in the assay filed under Homo sapiens, -1.11%; in assay [7], 3.45%; in [8], 13.6%; in assay [9], -2.89%.

On to `Cc1ncc2c(n1)CCCC2NC(=O)c1ccncc1` (stereo unspecified), for which the Percent Effect in assay [1] is -8.52%; in assay [2] it was 2.6%; in assay [3] it was -3.85%; in assay [4], 1.2%; in the assay with Trypanosoma cruzi, -1.87%; in assay [5], -1.38%. For the same molecule, the Percent Effect in assay [6] is 3.16%; in the assay listed under Homo sapiens it was 0.503%; in assay [7], 1.07%; in assay [8], -3.7%; in assay [9], -0.226%.

In the case of `O=C(CCN1CCCC1=O)NCc1cccnc1Oc1ccccc1`, the Percent Effect in [1] is -6.95%; in assay [2], -8.22%; in assay [3], 0.461%; in [4], 2.58%; with Trypanosoma cruzi, 0.595%; in assay [5], -1.2%. Moreover, the Percent Effect was 4.88% in assay [6]; -2.67% in the assay listed under Homo sapiens; 1.04% in assay [7]; 6.17% in [8]; -1.4% in assay [9].
